Assay results as given in PubChem BioAssay (NCATS).
Records with an inconclusive call do not appear. Entries that show only a call come without a potency. A number with no mark means an inactive call. Active and inactive are the calls of the source. The call rests on the fitted dose curve; in most records, active means well fitted cell-killing curve with a large enough effect; inconclusive means small, poorly fitted or top-dose-only effect, or effect the other way; inactive means no such curve, though single readings can be large or run the other way.

assay: Viability qHTS for spleen associated tyrosine kinase inhibitor (SYKi) naive MV4-11 cells (AID 1963823); conditions: MV4-11 AML viability, CellTiter-Glo luminescence, 72 h; series mostly up to 45 µM; further: nearly all actives have a fitted effect of over 40% in size
Summary of the method: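 qHTS, SYK inhibitor-naive MV4-11; 500 cells/well; 72 hr compound exposure, 37 C; CellTiter-Glo added, 10 min RT; luminescence read.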
Potency means the concentration at half of the fitted maximal effect.

| SMILES | viability (% of control) | Potency |
| --- | --- | --- |
| CC(=O)OC1CC(C)(C(=O)O)CC2C3=CC(=O)C4C5(C)CCC(OC6OC(C(=O)O)C(O)C(O)C6OC6OC(C(=O)O)C(O)C(O)C6O)C(C)(C)C5CCC4(C)C3(C)CCC12C (centres undefined) | 70.5% [at 9.25 µM] | – |
| CC(O)(CC(=O)O)CC(=O)O[C@@H]1[C@@H](O)[C@H](OCCc2ccccc2)O[C@H](CO)[C@H]1O (some centres undefined) | – | inactive |
| CCc1cc(CC[C@]2(C3CCCC3)CC(O)=C(Cc3nc4nc(C)cc(C)n4n3)C(=O)O2)cc(CC)n1 | – | 10.3 µM (active) |
| CC(C)(OC1OC(CO)C(O)C(O)C1O)C1CCC(O)(CO)C2CC(=O)C(C)(O)C2C1 (centres undefined) | – | inactive |
| COc1ccc(C2(O)c3c(ccc4c3OC(C)(CCC=C(C)C)C=C4)NC(=O)C2OC)cc1 (centres undefined) | – | inactive |
| CC(O)CCc1ccc(O[C@@H]2O[C@H](CO)[C@@H](O)[C@H](O)[C@H]2O)cc1 (some centres undefined) | – | inactive |
| COc1ccc(CCC(=O)c2c(O)cc(O)cc2O[C@@H]2O[C@H](CO)[C@@H](O)[C@H](O)[C@H]2O)cc1 | – | 7.96 µM (active) |
| C[C@H]1C(=O)N2c3ccccc3[C@@]3(O)C[C@@H]4C(=O)N[C@](C)(c5nc6ccccc6c(=O)n54)N1[C@@H]23 | – | inactive |
| CC(=O)OC[C@]12[C@H](OC(C)=O)[C@H](OC(=O)c3ccccc3)[C@@H]3[C@@H](OC(C)=O)[C@]1(OC3(C)C)[C@H](C)C[C@H](OC(=O)c1ccccc1)[C@@H]2OC(=O)c1ccccc1 | – | inactive |
